28 compounds from the supplement of paper PMC13380429 can be followed below.

The test system of assay [1] is Vero E6 infected with SARS-CoV-2. Briefly: morphology score (similarity to uninfected cells); higher = more like uninfected cells. The following applies: 24 h.
For assay [2] the test system is unchanged. As to the kind of experiment: SARS-CoV-2 infection rate relative to infected DMSO; higher = more infection, active = 60 or less. The following applies: 24 h.

Molecules are shown by their SMILES.

Take `Fc1ccc(CNc2ncnc3ccc(F)cc23)cc1` [spautin-1] (10 µM): the morphology score in assay [1] is -0.0451. For the same compound, in assay [2], the SARS-CoV-2 infection rate was 117% (inactive).
Taken in the same sequence, the figures for `Nc1ncnc2c1ncn2[C@@H]1O[C@H](COP(=O)(O)O)[C@@H](O)[C@H]1O` [adenosine-phosphate] (10 µM) were -0.114 and 113% (inactive).
On the same counts, the results for `CC(C)(C)NC[C@H](O)COc1cccc2c1CCCC2=O` [levobunolol] (10 µM) are 0.0302 and 108% (inactive).
On the same counts, the results for `CC/C=C\C/C=C\C/C=C\C/C=C\C/C=C\C/C=C\CCC(=O)OCC` [doconexent-ethyl-ester] (10 µM) are 0.193 and 88.5% (inactive).
In assay [1], `Cc1ccnc2c1NC(=O)c1cccnc1N2C1CC1` [nevirapine] (10 µM) displayed a morphology score of 0.173. Besides, the SARS-CoV-2 infection rate in assay [2] is 104% (inactive).
On the same counts, the results for `COc1cc2c(cc1F)C(c1ccccc1Cl)=Nc1c(n[nH]c1C)N2` (10 µM) are -0.191 and 104% (inactive).
Taken in the same sequence, the figures for `CC(c1cc2ccccc2s1)N(O)C(N)=O` (stereo unspecified) [zileuton] (10 µM) were 0.0704 and 98.5% (inactive).
In turn, `Cc1ccc(C)c([C@H](O)CNC(C)C)c1` [benzenemethanol,-2,5-dimethyl-[[(1-methylethyl)amino]methyl]] (10 µM) had a morphology score in assay [1] of 0.0583. Besides, in assay [2], the SARS-CoV-2 infection rate is 106% (inactive).
On the same counts, the results for `COc1ccc2nc(NC(=O)Nc3ccccc3)sc2c1` [frentizole] (10 µM) are -0.0784 and 114% (inactive).
Taken in the same sequence, the figures for `CC(C)(C)Cn1c(N)nc2ccc(-c3[nH]c(C(C)(C)C)nc3-c3ccc(F)cc3)nc21` (10 µM) were -0.205 and 111% (inactive).
Taken in the same sequence, the figures for `c1ccc(-c2nc(CN3CCN(c4ncccn4)CC3)c[nH]2)cc1` (10 µM) were -0.0694 and 107% (inactive).
With `Cc1c(C(=O)NN2CCOCC2)nn(-c2ccc(Cl)cc2Cl)c1-c1ccc(I)cc1` (10 µM), the morphology score in assay [1] was 0.11. Also, in assay [2], the SARS-CoV-2 infection rate was 87.5% (inactive).
Compound `C[N+]1(C)[C@@H]2CC[C@H]1C[C@@H](OC(=O)C(O)c1ccccc1)C2` (stereo partly specified) [homatropine-methylbromide] (10 µM) showed a morphology score in assay [1] of -0.0363. The SARS-CoV-2 infection rate in assay [2] was 104% (inactive).
On the same counts, the results for `Nc1nccc2c1ncn2[C@@H]1O[C@H](CO)[C@@H](O)[C@@H]1O` [3-deazaadenosine] (10 µM) are 0.123 and 106% (inactive).
Taken in the same sequence, the figures for `CC[C@@]1(O)C(=O)OCc2c1cc1n(c2=O)Cc2cc3ccccc3nc2-1` [camptothecin] (0.833333 µM) were -0.218 and 114% (inactive).
On the same counts, the results for `Nc1ccc(S(=O)(=O)Nc2ccc(Cl)nn2)cc1` [sulfachlorpyridazine] (10 µM) are 0.104 and 108% (inactive).
In turn, `CNC[C@H](O)c1cccc(O)c1` [phenylephrine] (10 µM) registered a morphology score in assay [1] of -0.0115. In addition, the SARS-CoV-2 infection rate in assay [2] is 110% (inactive).
Taken in the same sequence, the figures for `N=C(N)NS(=O)(=O)c1ccc(N)cc1` [sulfaguanidine] (10 µM) were 0.00117 and 108% (inactive).
Taken in the same sequence, the figures for `CCCCC(CC)CNC(=N)NC(=N)NCCCCCCNC(=N)NC(=N)NCC(CC)CCCC` (stereo unspecified) [alexidine] (0.833333 µM) were -0.0694 and 104% (inactive).
On the same counts, the results for `CNC(=O)c1c(C)oc2cc(Oc3ncnc4cc(OC)c(OC)cc34)ccc12` [fruquintinib] (10 µM) are 0.0139 and 110% (inactive).
Turning to `CNC(=O)c1cc2c(cn1)[nH]c1ccccc12` (10 µM), in assay [1], the morphology score is 0.241. Besides, the SARS-CoV-2 infection rate in assay [2] was 85.5% (inactive).
Taken in the same sequence, the figures for `O=c1[nH]c(=O)n([C@H]2CCCO2)cc1F` (racemic) [ftorafur] (10 µM) were -0.016 and 116% (inactive).
With `C[C@@H]1C/C=C/C=C/C=C/C=C/[C@H](O[C@@H]2O[C@H](C)[C@@H](O)[C@H](N)[C@@H]2O)C[C@@H]2O[C@](O)(C[C@@H](O)C[C@H]3O[C@@H]3/C=C/C(=O)O1)C[C@H](O)[C@H]2C(=O)O` [natamycin] (10 µM), the morphology score in assay [1] was 0.0781. Moreover, the SARS-CoV-2 infection rate in assay [2] is 108% (inactive).
Consider `NC(=O)c1cc([N+](=O)[O-])cc([N+](=O)[O-])c1` [nitromide] (10 µM), for which the morphology score in assay [1] amounted to 0.265. Further, in assay [2], the SARS-CoV-2 infection rate was 83.5% (inactive).
On the same counts, the results for `O[C@H]1[C@H]2[C@H](O)CCCN2C[C@H]1O` [swainsonine] (10 µM) are -0.0751 and 97% (inactive).
On the same counts, the results for `Cc1cnc(CNC(=O)c2c(=O)c3ccc(N4CCCN(C)CC4)nc3n3c2sc2ccccc23)cn1` (0.833333 µM) are 0.0323 and 109% (inactive).
On the same counts, the results for `FC(F)(F)c1ccc(/C=C/c2nc(COc3ccc(CCCCn4ccnn4)cc3)co2)cc1` [mubritinib] (10 µM) are -0.0917 and 96% (inactive).
The compound `CC(=O)O[C@H]1C[C@@H]2CC[C@@H]3[C@H](CC[C@@]4(C)[C@H]3C[C@H](N3CC[N+](C)(C)CC3)[C@@H]4OC(C)=O)[C@@]2(C)C[C@@H]1N1CC[N+](C)(C)CC1` [pipecuronium] (10 µM) gave a morphology score in assay [1] of 0.0487. Besides, the SARS-CoV-2 infection rate in assay [2] was 106% (inactive).
